Laboratory results from PubChem BioAssay (EPA / NIEHS).
Inconclusive results are not listed. The source made the active and inactive calls. How the source made its calls: active means hit-call score of the fitted dose curve at least 0.9, where 1 is the maximum; inconclusive means response in the unintended direction; inactive means score below 0.9.

How the values were obtained:
[1] = TOX21_p53_BLA_p2_viability: Viability Assessment in the Tox21 HCT-116 p53 Agonism Beta-lactamase Assay, Phase 2 (AID 2283591);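 further: actives lower the ATP signal meaning cytotoxicity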
Procedure, shortened: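 HCT-116 p53-bla cells (4000/well) rested 5 h at 37C, then received compounds in DMSO (217-fold dilution) for 16 h at 37C, 5% CO2. After the CCF4 read, CellTiter-Glo was added; ATP luminescence was read after 30 min at room temperature.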

[2] = target: Cellular tumor antigen p53 (Homo sapiens) (UniProt P04637); test: TOX21_p53_BLA_p2_ratio: Tox21 HCT-116 p53 Agonism Beta-lactamase Assay, Ratio, Phase 2 (AID 2283592)
Sequence of Cellular tumor antigen p53 (Homo sapiens) (P04637 whole entry, looked up): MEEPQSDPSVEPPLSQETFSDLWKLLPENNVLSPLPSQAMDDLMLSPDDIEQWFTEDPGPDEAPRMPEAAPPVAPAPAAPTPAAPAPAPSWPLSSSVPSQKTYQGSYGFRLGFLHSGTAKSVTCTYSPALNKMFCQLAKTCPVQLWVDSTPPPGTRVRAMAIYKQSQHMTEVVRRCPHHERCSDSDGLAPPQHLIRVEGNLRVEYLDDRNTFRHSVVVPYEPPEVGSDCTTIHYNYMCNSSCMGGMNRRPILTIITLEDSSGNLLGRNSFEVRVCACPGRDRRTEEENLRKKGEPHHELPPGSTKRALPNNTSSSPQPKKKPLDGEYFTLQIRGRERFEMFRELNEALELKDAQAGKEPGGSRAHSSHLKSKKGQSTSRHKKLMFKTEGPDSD
Procedure, shortened: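 Gain-of-signal p53 agonism was scored from the beta-lactamase FRET ratio (460/530 nm, 405 nm excitation) in HCT116 cells treated 16 h at 37C, 5% CO2, with DMSO serving as negative control and baseline.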

[3] = TOX21_p53_BLA_p3_viability: Viability Assessment in the Tox21 HCT-116 p53 Agonism Beta-lactamase Assay, Phase 3 (AID 2283593)
Procedure, shortened: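 HCT-116 cells (4000/well) rested 5 h at 37C, then got DMSO compounds by pin tool (217-fold dilution) for 16 h at 37C, 5% CO2. After the bla read, CellTiter-Glo was added and luminescence read at 30 min, room temperature.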

[4] = target: Cellular tumor antigen p53 (Homo sapiens) (UniProt P04637); test: TOX21_p53_BLA_p3_ratio: Tox21 HCT-116 p53 Agonism Beta-lactamase Assay, Ratio, Phase 3 (AID 2283596)
Procedure, shortened: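 HCT116 p53-bla cells (4000/well) given compound in DMSO (217-fold dilution) after 5 h, incubated 16 h at 37C. CCF4-AM substrate 2 h at room temperature; 460/530 nm emission ratio, gain fitted against DMSO.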

[5] = TOX21_p53_BLA_p4_viability: Viability Assessment in the Tox21 HCT-116 p53 Agonism Beta-lactamase Assay, Phase 4 (AID 2283597);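 further: hits lower the luminescence signal meaning cytotoxicity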
Procedure, shortened: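 Following a 16 h exposure at 37C, the treated HCT116 wells were first read for the FRET ratio. They were then lysed with CellTiter-Glo, and ATP luminescence was recorded after 30 min at room temperature.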

[6] = target: Cellular tumor antigen p53 (Homo sapiens) (UniProt P04637); test: TOX21_p53_BLA_p5_ratio: Tox21 HCT-116 p53 Agonism Beta-lactamase Assay, Ratio, Phase 5 (AID 2283599)
Procedure, shortened: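 HCT-116 cells carrying a p53-inducible beta-lactamase reporter were seeded at 4000 cells/well and dosed after 5 h with compound in DMSO (217-fold dilution). After 16 h at 37C, CCF4-AM substrate was added for 2 h, and the 460/530 nm emission ratio was scored as gain-of-signal versus DMSO.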

[7] = TOX21_p53_BLA_p5_viability: Viability Assessment in the Tox21 HCT-116 p53 Agonism Beta-lactamase Assay, Phase 5 (AID 2283600)
Procedure, shortened: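 After the 460/530 nm beta-lactamase measurement, the wells received an ATP-detection luciferase reagent; signal was read 30 min later at RT. Compound treatment lasted 16 h on cells pre-incubated 5 h post-seeding.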

[8] = target: Cellular tumor antigen p53 (Homo sapiens) (UniProt P04637); test: TOX21_p53_BLA_p4_ratio: Tox21 HCT-116 p53 Agonism Beta-lactamase Assay, Ratio, Phase 4 (AID 2283601)
Procedure, shortened: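 HCT116 cells carrying an inducible beta-lactamase reporter were plated at 4000 cells/well, rested 5 h, then exposed to compounds in DMSO (217-fold dilution) for 16 h at 37C. CCF4-AM substrate was loaded 2 h at room temperature; 460/530 nm emission ratio scored gain-of-signal versus DMSO.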

[9] = TOX21_PR_BLA_Followup_Agonist_viability: Viability Assessment in the Tox21 HEK293 Progesterone Receptor (PR) Agonism Beta-lactamase Follow-Up Assay (AID 2283935);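 further: signal loss means lower viability so actives are cytotoxic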
Procedure, shortened: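 PR-UAS-bla HEK293T cells in 2% charcoal-stripped FBS medium, plated 6 hr before compound addition, exposed 16 hr at 37C. Viability read by CellTiter-Glo ATP luminescence after 30 min at room temperature, in the same wells as the beta-lactamase readout.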

[10] = TOX21_PR_BLA_Followup_Antagonist_viability: Viability Assessment in the Tox21 HEK293 Progesterone Receptor (PR) Antagonism Beta-lactamase Follow-Up Assay (AID 2283936);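 further: hits lower the luminescence signal meaning cytotoxicity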
Procedure, shortened: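 PR-UAS-bla HEK293T cells (3,000/well, 2% charcoal-stripped FBS) given compound plus R5020 agonist, 16 h at 37C. CellTiter-Glo added after bla read, 30 min at room temperature; luminescence loss indicates cytotoxicity.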

PGR (gene 5241) = PGR (gene 5241) (UniProt P06401); test: TOX21_PR_LUC_Followup_Antagonist: Tox21 HEK293 Progesterone Receptor (PR) Antagonism Luciferase Follow-Up Assay (AID 2283938);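 further: curve fitted upward as signal gain over DMSO baseline despite antagonist label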
Sequence of PGR (gene 5241) (P06401 whole entry, looked up): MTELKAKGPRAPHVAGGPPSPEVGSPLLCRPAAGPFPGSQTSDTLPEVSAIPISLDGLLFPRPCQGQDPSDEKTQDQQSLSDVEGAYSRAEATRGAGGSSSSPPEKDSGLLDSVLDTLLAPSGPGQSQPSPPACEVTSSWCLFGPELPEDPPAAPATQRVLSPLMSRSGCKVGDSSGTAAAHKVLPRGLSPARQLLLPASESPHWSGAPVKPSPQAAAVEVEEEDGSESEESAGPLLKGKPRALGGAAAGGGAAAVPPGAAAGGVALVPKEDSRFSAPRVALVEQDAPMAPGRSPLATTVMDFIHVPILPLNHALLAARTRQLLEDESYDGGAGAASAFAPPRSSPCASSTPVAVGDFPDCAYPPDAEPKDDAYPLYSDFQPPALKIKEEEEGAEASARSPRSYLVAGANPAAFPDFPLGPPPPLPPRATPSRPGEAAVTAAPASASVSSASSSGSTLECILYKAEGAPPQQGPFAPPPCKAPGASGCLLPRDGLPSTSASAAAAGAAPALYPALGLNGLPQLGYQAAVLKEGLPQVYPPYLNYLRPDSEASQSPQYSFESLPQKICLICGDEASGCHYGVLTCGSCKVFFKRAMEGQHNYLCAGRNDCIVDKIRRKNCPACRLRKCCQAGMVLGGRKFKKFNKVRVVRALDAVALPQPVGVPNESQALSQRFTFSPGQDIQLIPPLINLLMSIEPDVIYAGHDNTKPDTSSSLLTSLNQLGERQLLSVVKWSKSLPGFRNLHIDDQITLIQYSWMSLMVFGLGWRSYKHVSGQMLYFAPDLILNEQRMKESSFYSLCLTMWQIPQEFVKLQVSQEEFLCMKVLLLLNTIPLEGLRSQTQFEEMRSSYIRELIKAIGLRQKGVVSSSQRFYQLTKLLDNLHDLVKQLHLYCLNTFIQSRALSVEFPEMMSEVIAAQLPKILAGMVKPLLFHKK
Procedure, shortened: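 Luminescence from ONE-Glo was measured 30 min after reagent addition, following 16 h exposure of HEK293-PR-A-luc cells (3,000/well, plated 5 h earlier) to DMSO-dissolved compounds at 37C; DMSO served as baseline.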

[11] = TOX21_PR_LUC_Followup_Antagonist_viability: Viability Assessment in the Tox21 HEK293 Progesterone Receptor (PR) Antagonism Luciferase Follow-Up Assay (AID 2283940)
Procedure, shortened: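 HEK293-PR-A-luc cells kept in charcoal-stripped FBS medium were plated 5 h before compound addition, then exposed 16 h at 37C; viability read as cellular ATP by luciferase luminescence, loss of signal indicating cytotoxicity.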

[12] = TOX21_PR_LUC_Followup_Agonist_viability: Viability Assessment in the Tox21 HEK293 Progesterone Receptor (PR) Agonism Luciferase Follow-Up Assay (AID 2283941);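 further: loss of signal means cytotoxicity so actives lower viability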
Procedure, shortened: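 HEK293-PR-A-luc cells, kept in 10% charcoal-stripped FBS medium, were treated with compounds for 16 h at 37C. Viability read as cellular ATP by luciferase-coupled luminescence; loss of signal indicates cytotoxicity.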

## Cc1ccc(/C=N/n2c(-c3ccccc3)csc2=S)cc1
[1]
  outcome: inactive
[2]
  outcome: inactive
[3]
  outcome: inactive
[4]
  outcome: inactive
[5]
  outcome: inactive
[6]
  outcome: inactive
[7]
  outcome: inactive
[8]
  outcome: inactive
[9]
  outcome: inactive
[10]
  outcome: inactive
PGR (gene 5241)
  outcome: inactive
[11]
  outcome: inactive
[12]
  outcome: inactive

## OCCN1CCN(CC/C=C2/c3ccccc3Sc3ccc(C(F)(F)F)cc32)CC1
[1]
  outcome: inactive
[2]
  outcome: inactive
[3]
  outcome: inactive
[4]
  outcome: inactive
[5]
  AC50: 36.3 µM (active)
[6]
  outcome: inactive
[7]
  outcome: inactive
[8]
  outcome: inactive

## O=C(O)c1cc(Cl)cc(Cl)c1
[1]
  outcome: inactive
[2]
  outcome: inactive
[3]
  outcome: inactive
[4]
  outcome: inactive
[5]
  outcome: inactive
[6]
  outcome: inactive
[7]
  outcome: inactive
[8]
  outcome: inactive

## Oc1ccc(N=Nc2ccccc2)cc1
[1]
  outcome: inactive
[2]
  AC50: 87.4 µM (active)
[3]
  AC50: 75 µM (active)
[4]
  AC50: 87.5 µM (active)
[5]
  AC50: 75.7 µM (active)
[6]
  AC50: 74.7 µM (active)
[7]
  outcome: inactive
[8]
  AC50: 87.8 µM (active)
[9]
  outcome: inactive
[10]
  outcome: inactive
PGR (gene 5241)
  outcome: inactive
[11]
  outcome: inactive
[12]
  outcome: inactive

## CCCCC(CC)CN1CN(CC(CC)CCCC)CC(C)(N)C1 (stereo not given)
[1]
  outcome: inactive
[2]
  outcome: inactive
[3]
  outcome: inactive
[4]
  outcome: inactive
[5]
  outcome: inactive
[6]
  outcome: inactive
[7]
  outcome: inactive
[8]
  outcome: inactive

## C[C@]12C=CC(=O)C=C1[C@@H](F)C[C@@H]1[C@@H]2[C@@H](O)C[C@@]2(C)[C@H]1CC[C@]2(O)C(=O)CO
[1]
  outcome: inactive
[2]
  outcome: inactive
[3]
  AC50: 37.3 µM (active)
[4]
  AC50: 43.5 µM (active)
[5]
  outcome: inactive
[6]
  outcome: inactive
[7]
  outcome: inactive
[8]
  outcome: inactive
[10]
  outcome: inactive
[11]
  outcome: inactive
[12]
  outcome: inactive

## CCOC(CN1CCN(CC(C)C(=O)c2ccccc2)CC1)c1ccccc1 (stereo not given)
[1]
  outcome: inactive
[2]
  outcome: inactive
[3]
  outcome: inactive
[4]
  outcome: inactive
[5]
  outcome: inactive
[6]
  outcome: inactive
[7]
  outcome: inactive
[8]
  outcome: inactive

## CCCCC(CC)CN=C(N)NC(N)=NCCCCCCN=C(N)NC(N)=NCC(CC)CCCC (stereo not given)
[1]
  AC50: 32 µM (active)
[2]
  AC50: 24.1 µM (active)
[3]
  AC50: 36.8 µM (active)
[4]
  AC50: 33.9 µM (active)
[5]
  AC50: 29.4 µM (active)
[6]
  AC50: 37.3 µM (active)
[7]
  AC50: 31.6 µM (active)
[8]
  AC50: 27.9 µM (active)

## O=C(O)CCC(=O)C(=O)O
[1]
  outcome: inactive
[2]
  outcome: inactive
[3]
  outcome: inactive
[4]
  outcome: inactive
[5]
  outcome: inactive
[6]
  outcome: inactive
[7]
  outcome: inactive
[8]
  outcome: inactive
